This is a sample that favours compounds with a hit; in the whole collection about 2% have one here.
CHO-K1 Ca PAM: M1 PAM counterscreen hit in parental CHO-K1 cells; ATP EC20, Fluo-8 calcium fluorescence; 0% at ATP EC20, 100% at ATP max; activation, % at 3 µM; hit rate 0.02% among 360,000; AID 602247;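 active = activation above the run cutoff, the mean activation of all test compounds plus 3 SD, cut at about 40% in these data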;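 also: peak over basal fluorescence ratio in a 140 s read after ATP addition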
CHRM4 agonist: CHRM4 agonism in calcium assay | P08173 | CHO-K1 hM4/Gqi5, Fluo-8 calcium fluorescence; vehicle 0%, full acetylcholine response 100% | activation, % at 3 µM | hit rate 0.14% among 360,000;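 active = activation above the run mean over all test wells plus 3 SD, cut at about 32% in these data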;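 also: peak over basal fluorescence ratio per well then scaled between controls; 0% = DMSO wells and 100% = acetylcholine at EC100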
Target sequence (P08173 whole entry, looked up): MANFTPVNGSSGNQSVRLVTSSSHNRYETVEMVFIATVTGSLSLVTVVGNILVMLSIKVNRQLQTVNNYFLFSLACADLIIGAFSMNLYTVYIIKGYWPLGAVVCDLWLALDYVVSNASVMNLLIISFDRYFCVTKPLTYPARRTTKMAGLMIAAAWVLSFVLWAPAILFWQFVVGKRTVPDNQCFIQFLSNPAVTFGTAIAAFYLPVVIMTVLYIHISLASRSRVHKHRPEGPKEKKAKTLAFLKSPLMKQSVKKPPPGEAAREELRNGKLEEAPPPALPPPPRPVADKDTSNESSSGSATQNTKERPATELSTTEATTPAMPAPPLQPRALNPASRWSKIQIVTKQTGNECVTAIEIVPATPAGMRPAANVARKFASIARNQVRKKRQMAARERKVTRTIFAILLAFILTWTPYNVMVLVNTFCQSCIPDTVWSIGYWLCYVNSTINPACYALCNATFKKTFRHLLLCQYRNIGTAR
CHRM4 antagonist: antagonists of human muscarinic M4 receptor (CHRM4). AID 624125. inhibition, % at 3 µM. hit rate 0.73% among 360,000. P08173. CHO-hM4 cells, ACh EC80, Fluo-8 calcium fluorescence;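 active = inhibition above its plate's cutoff, the mean inhibition of sample wells plus 3 SD, cut at about 27% in these data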;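 also: 0% = acetylcholine EC80 with DMSO and 100% = DMSO without agonist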
M1 ag parental: M1 agonist counterscreen hit in parental CHO-K1 cells; Fluo-8 calcium fluorescence; scaled to maximal ATP response, vehicle zero; activation, % at 3 µM; hit rate 0.48% among 360,000; AID 602248; in the data active = activation above about 15%;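 also: untransfected CHO-K1 host cells lacking M1 receptor as counterscreen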
CHRM4 PAM: CHRM4 positive allosteric modulation; CHO-K1 hM4/Gqi5, Fluo-8 calcium fluorescence, ACh EC20; 0% = ACh EC20, 100% = maximal ACh; activation, % at 3 µM; hit rate 0.4% among 360,000; AID 624126;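 active = activation above its plate's cutoff, the mean activation of sample wells plus 3 SD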
CHO-K1 Ca antag: nonselective inhibitor or artifact in parental CHO-K1 cells; ATP-induced calcium, Fluo-8 fluorescence; inhibition, % at 3 µM; hit rate 0.6% among 360,000; AID 602250;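 active = inhibition above a per-plate cutoff, the plate's mean sample inhibition plus 3 SD, cut at about 24% in these data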;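 also: 0% = DMSO plus EC80 ATP and 100% = DMSO alone without ATP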
* = called active by the depositor; . = not tested or not shown; ! = repeats disagree.

SMILES	CHO-K1 Ca PAM	CHRM4 agonist	CHRM4 antagonist	M1 ag parental	CHRM4 PAM	CHO-K1 Ca antag
CCC(C(=O)Nc1ccc(C)cc1)c1ccccc1 (centres undefined)	8.2	0.7	5.9	0.8	-5.2	-8.0
O=C(CCCCCN1C(=O)CCC1=O)Nc1ccc(Cl)c(C(F)(F)F)c1	10.8	18.0	5.4	17.0*	-8.8	-32.5
COc1ccc(CCNc2ncnc3c2oc2ccccc23)cc1OC	-9.6	20.7	26.2	14.8	-21.3	44.3*
CN(C)C(=O)/C(=C\c1ccc(-c2cccc([N+](=O)[O-])c2)o1)NC(=O)c1ccccc1	9.9	5.3	-7.1	1.5	-7.4	-14.0
Cc1cc(Oc2ccccc2F)nc(NCc2ccccc2)n1	8.3	1.0	-4.4	0.8	1.7	5.1
O=C(CCl)N(c1ccccc1)C1CCS(=O)(=O)C1 (centres undefined)	12.7	0.1	10.7	22.6*	-9.4	12.5
Cc1cc(NC(=O)CN(C)CC(=O)Nc2ccc(Cl)c(C(F)(F)F)c2)no1	-17.3	6.4	-6.9	3.6	23.5*	3.1
CN1CCN(c2ccc(S(=O)(=O)N3CCCCC3)cn2)CC1	-5.8	1.2	4.8	-0.1	16.6	5.5
COc1ccc2c(c1)Cc1sc(NC(=O)c3ccco3)nc1-2	10.8	2.0	-14.0	1.2	27.3*	-9.3
Cc1cc(Cl)ccc1C(O)c1ncc(-c2ccc(Cl)cc2)[nH]1 (centres undefined)	1.9	3.4	-1.2	1.1	0.8	2.8
CCCCCCCCCCCCCCCC[N+](C)(C)CC	15.4	1.1	51.9*	2.1	-18.2	-4.3
CCOC(=O)C1=C(O)/C(=C\c2ccc(CNC(=O)C(=O)Nc3ccccc3)o2)N=C1C	-8.7	-0.2	-14.7	-0.4	6.8	28.2*
CC(=O)NC1C(=O)N=C(SC(C)C(=O)Nc2cccc(Cl)c2)NC1=O (centres undefined)	12.3	0.5	3.1	15.2*	0.2	5.8
Cc1sc(-c2cccnc2)nc1OC(=O)C1CC1	19.9	0.9	-1.6	-0.3	0.8	-7.0
Cc1cccc(-n2ncc3c2CCCC3NC(=O)c2ccncc2)c1C (centres undefined)	-5.8	11.5	-7.1	8.8	-6.2	15.9
CCCCn1c(=O)nc2n(-c3ccc(Cl)cc3)c3ccccc3cc-2c1=O	-16.4	0.7	-18.7	-0.5	5.5	27.3*
NS(=O)(=O)c1ccc(CCN=C(NS(=O)(=O)c2cccs2)c2ccccc2)cc1	11.8	0.1	7.8	0.0	-7.6	-10.2
COc1cc(/C=N/NC(=O)c2ccccn2)ccc1OC(=O)c1ccccc1Br	-7.0	17.1	-12.2	3.0	-5.4	27.5*
O=C1NC[C@@H](CCCCN2C[C@H](Cc3ccc(O)cc3)N(CC3CCCCC3)C(=O)C2=O)N(Cc2ccccc2)C1=O	-3.2	36.8*	-11.1	12.4	5.2	-11.5
CCOc1ccccc1N1CC(C(=O)NC2CCCCCC2)CC1=O (centres undefined)	12.7	1.5	-9.6	0.6	1.4	-20.6
C/C=C/n1ccnc1CC(O)(c1ccccc1)c1ccc(C)cc1 (centres undefined)	24.3	0.1	-5.5	1.4	6.2	-11.3
CCN(CC)CCOCCOC(=O)C1(c2ccccc2)CCCC1	2.1	2.4	90.8*	0.5	-16.8	2.4
Cc1ccsc1C(=O)NNC(=O)Nc1ccc(Cl)c(Cl)c1	-5.2	2.2	-2.6	-0.3	6.1	29.1*
COc1ccc(S(=O)(=O)NCC(=O)N(CC(=O)NCc2ccccc2)Cc2ccco2)cc1	-8.9	1.3	-20.2	1.4	-3.3	-5.0
CC(C)(C)c1ccc(S(=O)(=O)Nc2ccc(Cc3ccncc3)cc2)cc1	8.0	16.3	16.4	11.4	-32.2	24.4*
SMILES	CHO-K1 Ca PAM	CHRM4 agonist	CHRM4 antagonist	M1 ag parental	CHRM4 PAM	CHO-K1 Ca antag
CCOc1ccc(N=C/C=C/c2ccccc2)c(O)c1	13.1	0.7	7.7	1.5	3.7	-4.2
C/C(=N\NC(N)=S)c1ccc(Cl)s1	26.4	0.5	6.0	-0.2	-0.6	-12.1
CCN(CC)S(=O)(=O)c1ccc(N2CCOCC2)c(NC(=O)c2ccc(F)cc2)c1	12.3	16.1	1.7	4.2	-4.5	4.6
C[C@H](CO)N1C[C@H](C)[C@H](CN(C)C(=O)Nc2ccc(F)cc2)Oc2ccc(NC(=O)NC3CCCCC3)cc2CC1=O	-8.4	1.2	11.1	0.1	4.3	-5.7
O=C(/C=C/c1ccccc1)CC(O)(c1ccccc1)C(F)(F)C(F)F (centres undefined)	23.5	-2.0	46.9*	17.2*	-32.7	-6.6
COC(=O)c1ccc(NC(=S)NC2CC3CCC2C3)cc1 (centres undefined)	10.8	14.4	8.2	16.5*	-7.4	12.6
Cc1cccc(C)c1OCC(=O)N(Cc1ccco1)C1CCS(=O)(=O)C1 (centres undefined)	3.9	32.3*	0.1	-0.3	-2.7	-5.5
OC(CNC1CCCc2ccccc21)COc1ccc2ccccc2c1 (centres undefined)	26.6	14.9	7.0	7.0	-4.5	-5.9
Cc1ccc(S(=O)(=O)N2[C@@H](CO)CO[C@H]2CC(=O)c2ccccc2)cc1	.	2.8	-1.5	.	-0.2	.
O=[N+]([O-])c1ccc(S(=O)(=O)CC2CSc3nc4ccccc4n32)cc1 (centres undefined)	5.0	0.3	8.1	0.1	33.5*	-0.9
CCn1c(N)c(C(=O)COC(=O)CCc2nc3ccccc3c(=O)[nH]2)c(=O)[nH]c1=O	18.6	0.7	-16.1	0.0	13.2	-25.0
Cc1cc(C(=O)CSc2nnnn2C)c(C)n1CCc1ccc(Cl)cc1	17.9	0.1	-4.0	0.4	0.1	-8.6
CCOC(=O)c1sc(NC(=O)Nc2cccc(Cl)c2)cc1C	-6.4	17.0	37.5*	17.7*	-24.2	38.8*
Cc1ccc(S(=O)(=O)NC[C@H]2O[C@@H](n3ccc(N)nc3=O)[C@H](O)[C@@H]2O)s1	10.7	1.6	-0.3	0.7	-1.9	-10.6
Cc1ccc(S(=O)(=O)N(C)C[C@@H]2Oc3ccc(NS(=O)(=O)c4ccccc4)cc3CC(=O)N([C@@H](C)CO)C[C@H]2C)cc1	-6.7	-0.8	-2.6	-0.3	1.9	-1.1
Cc1cccc(N(C)C(=O)C2CCCN2S(=O)(=O)c2cccc3nsnc23)c1 (centres undefined)	5.6	0.2	28.6*	-0.1	9.1	-12.7
C[C@H](CO)N1C[C@H](C)[C@@H](CN(C)S(=O)(=O)c2cccs2)Oc2ccc(NC(=O)Nc3ccc4c(c3)OCO4)cc2C1=O	-6.7	0.8	9.8	-0.1	-0.9	-7.2
CC(=O)Nc1cccc(N(C)S(C)(=O)=O)c1	12.4	0.4	-8.7	0.4	7.2	-11.3
CCC(=O)NC(=S)Nc1ccc(S(=O)(=O)NC(C)=O)cc1	-11.9	-0.3	0.1	-0.2	-1.6	28.9*
Cc1ccc2c(c1)C(=O)N1[C@H]3c4cc(Cl)ccc4OC[C@@H]3[C@H](c3ccccc3)[C@]1(C)C(=O)N2	-3.7	0.3	3.6	0.2	-5.0	-7.8
O=C(NCC1CCCO1)c1ccccc1OCc1ccc(Cl)cc1 (centres undefined)	-1.9	5.1	2.9	3.4	-3.9	-4.1
C/C(=N\NC(=S)NC(C)C)c1ccc(Cl)s1	-3.4	-2.3	27.3*	-0.2	-34.2	6.6
O=S1(=O)C[C@H](N2CCCC2)[C@@H](COCc2ccccc2)N1	-7.8	0.6	-5.3	-0.5	-1.5	24.8*
CN(C)C(C)(C)/C=C/C(O)(c1ccccc1)c1ccccc1	-0.7	6.6	70.5*	3.2	-16.1	-9.0
